This is a sample that favours compounds with a hit; in the whole collection about 1.4% have one here.
PV pol inh – inhibitors of poliovirus RNA polymerase binding and polymerization; P03300; poliovirus polymerase elongation, fluorescence polarization; active compounds read low; % elongation, % (compound at 16.7 µg/mL); hit rate 0.66% among 150,000; in the data active means % elongation below about 90%
Mtb MenB inh – Mtb MenB enzyme inhibition; MenB enzyme assay, absorbance read-out; hit rate 0.43% among 100,000; inhibition, % (concentration not given with the values); in the data active means inhibition above about 21%, passing the limit was not always enough
Target sequence (P9WNP5 whole entry, looked up): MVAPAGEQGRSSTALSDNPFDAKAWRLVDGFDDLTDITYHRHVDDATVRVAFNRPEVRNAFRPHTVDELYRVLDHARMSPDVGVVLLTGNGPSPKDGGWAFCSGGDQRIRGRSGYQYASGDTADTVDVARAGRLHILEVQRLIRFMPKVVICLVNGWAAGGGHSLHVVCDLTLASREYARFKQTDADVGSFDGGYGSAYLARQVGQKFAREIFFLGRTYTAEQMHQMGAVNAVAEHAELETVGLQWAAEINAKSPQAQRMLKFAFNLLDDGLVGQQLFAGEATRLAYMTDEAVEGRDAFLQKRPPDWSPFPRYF
Mtb MbtI inh – inhibitors of Mycobacterium tuberculosis siderophore enzyme MbtI; P9WFX0; purified MbtI enzyme, fluorescence intensity read-out; inhibition, % (test concentration not listed); hit rate 0.89% among 100,000; AID 493033; in the data active means inhibition mostly above about 56%, no sharp cut-off; inactive means mostly below about 77%
AID504770 – growth inhibitors of E. coli YBA685 in a screen for V. cholerae RctB (chromosome II replication) inhibitors. hit rate 0.27% among 130,000. E. coli YBA685 rctB-dependent plasmid, OD600 growth, 3 h; active compounds read low. z-score (concentration not given with the values); in the data active means z-score below about -2, passing the limit was not always enough
An asterisk follows results filed as active; i = inactive; . = no result given; ! = a repeat was not active.

SMILES | PV pol inh | Mtb MenB inh | Mtb MbtI inh | AID504770
O=C(c1ccccc1)N1CCC(O)(c2cccnc2)CC1 | 101 | -19 | 0 | -0.2
CC(=O)Nc1cccc(-c2nnc(SCc3ccccc3)o2)c1 | 105 | -20 | -17 | -0.45
Cc1nn(-c2ccccc2)c2sc(C(=O)NN=C3CCCC3)cc12 | 102 | -42 | 8 | 2.2
O=C(N/N=C1/CCS(=O)(=O)c2ccc(F)cc21)c1ccccn1 | 90* | 15 | -9 | 0
Cc1ccccc1NC(=O)c1sc(N)c(C(N)=O)c1C | 97 | -19 | 87* | -1.1
Cn1ncc(Br)c1C(=O)NN | 107 | -7 | . | 0.2
O=C1C=CC(=O)N1c1ccc(-n2ccc(C(F)(F)F)n2)cc1 | . | . | . | -0.25
Cc1n[nH]c(=S)n1/N=C\c1ccco1 | 90* | 8 | 36 | -0.65
CC1c2cccc(O)c2CC2=C(O)C3(O)C(O)=C(C(N)=O)C(=O)C(N(C)C)C3C(O)C21 (stereo not drawn) | 92 | -78 | . | -4.1*
COC(=O)Nc1scc2c1c(=O)oc1ccccc12 | 98 | -21 | 71* | -0.35
O=C(CC1Sc2ncnn2C1=O)Nc1ccccc1 (stereo not drawn) | 100 | -16 | 100* | -0.4
COc1cccc(C(=O)CS)c1 | 101 | -10 | 87* | 2.3
CC1=CC(=O)C(CCOCCC2=CC(=O)C(C)=CC2=O)=CC1=O | 101 | -4 | 100* | 0.75
O=C(Oc1cc(Cl)cc(Cl)c1)c1ccno1 | . | . | . | -2.5*
O=C(C[n+]1cccc(C(=O)Nc2ccccc2)c1)c1ccc(N2C(=O)c3ccccc3C2=O)cc1 | 102 | -89 | 57* | -2.8
O=C(c1ccccc1)c1ccc(C(=O)c2ccccc2)cc1 | 82* | 1 | . | -0.4
N/C(=N\NS(=O)(=O)c1ccccc1)c1ccccn1 | 104 | -13 | 7 | 1.1
O=C(OCC(=O)N1CCc2ccccc2C1)c1sc2sccc2c1Cl | 101 | -32 | -1 | 0.4
COCCCn1c(Sc2ccc(S(=O)(=O)N3CCCC3)cn2)nnc1-c1ccccc1Cl | . | -5 | 8 | -0.7
O=C(Cc1ccccc1)Nc1sc2c(c1C(=O)Nc1ccc(Cl)cc1)CCCC2 | 71* | . | . | .
O=C(CSc1nc2ccccc2s1)NNc1ncnc2c1cnn2Cc1ccccc1 | 100 | 6 | 56* | 1.7
COCC(=O)Nc1ccccc1C(C)C | 98 | 1 | -7 | -0.75
O=c1[nH]c2ccccc2n1CN1CCOCC1 | 110 | -11 | 5 | 0.05
Cn1cc(NC(=O)NC2CCCCC2)c2ccccc2c1=O | 22* | -25 | -5 | 1.2
Cc1ccc(C(=O)O)o1 | 101 | . | 10 | 1.5
SMILES | PV pol inh | Mtb MenB inh | Mtb MbtI inh | AID504770
COc1ccc(C(=S)N2CCCC2)cc1OC | 101 | 1 | 6 | 0.15
Cc1c(Cl)sn(-c2ccc(Cl)cc2)c1=O | 101 | 7 | 101* | -5.8*
CC(NC(=O)CN1C2CCC1CC(=O)NC2)c1ccccc1 (stereo not drawn) | 100 | 29* | 0 | 1.6
CCc1cc2c(cc3c(=O)n(CCCC(=O)NCc4ccccc4)ncn32)s1 | 100 | 4 | 0 | 0
CC(Sc1cccc[n+]1[O-])C(=O)NCC1CCCCC1 (stereo not drawn) | 100 | 5 | 81* | 1.4
S=C(SN1CCOCC1)N1CCOCC1 | 77* | -69 | . | -0.55
Cc1ccc(C)c(SCC(=O)NC(C)C(c2cccs2)N2CCCC2)c1 (stereo not drawn) | 99 | . | 3 | 0.25
Cc1ccc(C(=O)CCC(=O)O)s1 | 104 | -33 | 23 | -3.3*
Cn1nc(C(=O)N2CCN(c3ccc(Cl)cc3)CC2)c2c1-c1ccccc1SC2 | 110 | . | . | .
Cc1c(Cl)cccc1N1CC(C)(C)C1=O | . | . | . | -0.4
CCOc1ccc(NC2=CC(=O)CCC2)cc1 | 101 | 3 | -11 | -1
N#CCOC(=O)c1nc(-c2ccccc2)n(-c2ccccc2)n1 | 83* | -11 | -5 | -0.5
CN(C)[C@@H]1C(=O)C(C(N)=O)=C(O)[C@@]2(O)C(=O)C3=C(O)c4c(O)ccc(Cl)c4[C@@](C)(O)[C@H]3C[C@@H]12 | 100 | 0 | i | -3.6*
O=S(=O)(c1ccc(Cl)cc1)N(O)c1ccc(Cl)cc1 | 97 | 19 | 88* | -1.5
CC(C)C1Nc2ccccc2S(=O)(=O)N1 (stereo not drawn) | 101 | -5 | 13 | 0.25
CC(=O)n1c2ccccc2c2ccccc21 | . | . | . | -0.4
Cc1c(C(=O)Nc2ccc(S(=O)(=O)N3CCCCCC3)cc2)oc2ccc(F)cc12 | 104 | -42 | 4 | -0.4
Cn1nnnc1SCC(=O)N1c2ccccc2Sc2ccccc21 | 104 | -24 | -9 | 0.2
c1cncc(-c2nnc(-c3cccnc3)nn2)c1 | 66* | 18 | . | -1.3
O=C1C2CN3CN(C2)CC1(c1ccccc1)C3 | 99 | 34* | 4 | 0.25
